For 25 compounds, outcome and AC50 results are on record in PubChem BioAssay (EPA / NIEHS).

The structures appear in SMILES notation. Several values for one entry are separate records, joined by “and”; a condition that tells them apart may be missing. Equal values may be shown once. Inconclusive results are not listed. Where a structure was tested more than once in an assay, its records may differ in their call. Activity calls are given as the source filed them. The calls were made as follows: active = hit-call score of the fitted dose curve at least 0.9, where 1 is the maximum; inconclusive = response in the unintended direction; inactive = score below 0.9.

rat Peripheral-type Benzodiazepine Receptor (PBR), Tspo (gene 24230), sequence (P16257 whole entry, looked up): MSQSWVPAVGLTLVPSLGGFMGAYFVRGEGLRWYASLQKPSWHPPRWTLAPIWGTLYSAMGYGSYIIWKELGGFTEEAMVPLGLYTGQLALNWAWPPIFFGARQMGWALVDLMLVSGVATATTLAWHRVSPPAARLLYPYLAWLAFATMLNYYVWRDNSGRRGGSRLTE

The target in the assay is rat Peripheral-type Benzodiazepine Receptor (PBR), Tspo (gene 24230) (UniProt P16257). As to the kind of experiment: NVS_MP_rPBR: NovaScreen (NVS) Membrane Protein Assay for rat Peripheral-type Benzodiazepine Receptor (PBR) (AID 2283335). As to the method:
NVS_MP_rPBR is a biochemical, single-readout assay that uses extracted gene-proteins from Rat kidney membranes in a tissue-based cell-free assay. Measurements were taken 1 hour after chemical dosing in a 48-well plate.NVS_MP_rPBR is one of one assay component(s) measured or calculated from the NVS_MP_rPBR assay. It is designed to make measurements of radioligand binding, a form of binding reporter, as detected with scintillation counting signals by Filter-based radiodetection technology.Data from the assay component NVS_MP_rPBR was analyzed into 1 assay endpoint. This assay endpoint, NVS_MP_rPBR, was analyzed in the positive analysis fitting direction relative to DMSO as the negative control and baseline of activity. Using a type of binding reporter, loss-of-signal activity can be used to understand changes in the binding as they relate to the gene Tspo. Furthermore, this assay endpoint can be referred to as a primary readout, because the performed assay has only produced 1 assay endpoint. To generalize the intended target to other relatable targets, this assay endpoint is annotated to the transporter intended target family, where the subfamily is cholesterol transporter.
Binding assays used specific radioligands (tritiated, iodinated) with non-radioactive competitive displacement ligands in agonist or antagonist protocols (as indicated) and various reference compounds and inhibitors to titrate specific binding to receptors and transporters. Most enzyme assays (CYPs, kinases, phosphatases, proteases, HDACs) used recombinant protein and specific substrates (fluorescence mostly, some colorimetric and radioactive) and inhibitors, followed by a biochemical separation of substrate and product. All assays for the biochemical HTS were initially run in duplicate at a single concentration (10 uM for CYP450 assays and 25 uM for all others). […] Each assay was run with positive and negative controls, and concurrent controls on every plate. The follow-up (secondary) screen tested active chemical-pairs in concentration series, as well as a few additional assays not tested in the primary screen, some selected negative inactives, and several cases re-run in the concentration series for confirmatory purposes.
`CC(C)(C)CC(C)(C)c1ccc(O)cc1`: the compound was called inactive.

For the compound `CCNc1nc(NC(C)(C)C)nc(SC)n1`, the compound was classed as inactive.

As usually defined, the AC50 is the midpoint of the concentration-response curve, whichever way the signal moves. For the compound `CC(C)(c1ccc(OCC2CO2)cc1)c1ccc(OCC2CO2)cc1` (stereo unspecified), the AC50 was 4.31 µM (active).

`COP(=S)(OC)Oc1c(Cl)cc(C)cc1Cl`: the outcome was inactive.

Consider `COc1cc(-c2ccc(N)c(OC)c2)ccc1N`, for which the AC50 was 2.75 µM (active) and 2.71 µM (active).

Consider `Clc1ccc(C2(Cn3cncn3)CC(Br)CO2)c(Cl)c1` (stereo unspecified), for which the AC50 is 14.5 µM (active).

Turning to `CCOC(=O)/C=C(C)/C=C/C[C@@H](C)CCCC(C)C`, the AC50 is 17.6 µM (active).

For `O=[N+]([O-])c1ccc2c3c(cccc13)CC2`, the AC50 was 13.3 µM (active).

`CC12CC1(C)C(=O)N(c1cc(Cl)cc(Cl)c1)C2=O` (stereo unspecified): the AC50 is 6.63 µM (active) and 1.03 µM (active) and 850 nM (active).

As to `Nc1cccc2ccccc12`, the outcome was inactive.

In the case of `Nc1ccc(-c2ccc(N)c(Cl)c2)cc1Cl`, the outcome was inactive.

Turning to `C[C@@H]1C[C@@H]([C@H](O)CC2CC(=O)NC(=O)C2)C(=O)[C@@H](C)C1`, the AC50 was 33.3 µM (active) and the compound was classed as inactive.

Regarding `Clc1ccc(COC(Cn2ccnc2)c2ccc(Cl)cc2Cl)cc1` (stereo unspecified), the AC50 was 1.63 µM (active).

With `O=C(Cc1ccccc1)c1ccccc1`, the AC50 was 9.94 µM (active).

As to `COP(=O)(OC)O/C(=C\Cl)c1cc(Cl)c(Cl)cc1Cl`, the AC50 was 0.38 µM (active).

Turning to `Cc1ccccc1C(=O)Nc1cccc(OC(C)C)c1`, the AC50 is 1.13 µM (active).

In the case of `C[C@H]1CCCC(=O)CCC/C=C/c2cc(O)cc(O)c2C(=O)O1`, the AC50 is 0.346 µM (active).

For the compound `Cn1sc(Cl)cc1=O`, the result was inactive.

On to `O=C1C2(Cl)C3(Cl)C4(Cl)C(Cl)(Cl)C5(Cl)C3(Cl)C1(Cl)C5(Cl)C24Cl` (stereo unspecified), for which the result was inactive.

Regarding `COP(=S)(OC)Oc1ccc(Sc2ccc(OP(=S)(OC)OC)cc2)cc1`, the AC50 was 0.307 µM (active).

With `CCCCCCCCC(=O)NCc1ccc(O)c(OC)c1`, the AC50 is 6.25 µM (active).

For `CCOP(=S)(OCC)Oc1ccc(S(C)=O)cc1` (stereo unspecified), the result was inactive.

Take `COP(=S)(OC)Oc1ccc(S(=O)(=O)N(C)C)cc1`: the AC50 is 1.45 µM (active).

Turning to `O=Cc1cccc(Oc2ccccc2)c1`, the result was inactive.

Regarding `CCN1CCC2(CC1)COc1cc3c(cc12)N(C(=O)c1ccc(-c2ccc(-c4nnc(C)o4)cc2C)cc1)CC3`, the AC50 was 6.5 µM (active).
